The source made the active and inactive calls.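 The calls were made as follows, unless noted: active = NADPH fluorescence slope more negative than the mean of all samples by about 3 SD, 99.7% confidence; inactive = the rest.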

Assay [1] in a line: inhibitors of TNFa-induced NFkB p65 translocation, primary screen, imaging, HUVEC, MLSMR starter and 10KST1 sets (AID 438;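 active = inhibition above 20% together with a positive visual image hit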;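 also: compound added about 3h40 before a 20 min TNFalpha stimulation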;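 as to inhibition: signal is the nuclear over cytoplasmic p65 intensity ratio per well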). Conditions: HUVEC TNFa-induced p65 nuclear translocation; cell count: measured here: nuclei count (cytotoxicity indicator), at 2.08 µM; inhibition: at 2 µM, stronger effect = higher value, 0% TNFa-plus-vehicle, 100% no-TNFa wells.
Assay [2] can be described thus: inhibitors of mutant huntingtin aggregation, primary screen, imaging, exon1htt(103Q)mCFP cells, high-content imaging (AID 483;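 active = visual image review flags a hit and inhibition of aggregation exceeds 20%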;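 also: compound exposure lasted 3 days before fixation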;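 as to nuclei count: percent of the per-plate median nuclei count of sample wells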). Conditions: exon1htt(103Q)mCFP cell line, aggregate imaging, at 2 µM; inhibition of aggregation: stronger effect = higher value; nuclei count: measured here: cell count, toxicity.
The nature of assay [3]: inhibitors of E-selectin induction by TNFa, primary screen, imaging, HUVEC, immunofluorescence, MLSMR starter and 10KST1 sets (AID 487;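 active = visually confirmed hit in the image check and inhibition above 20%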;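 as to inhibition: signal is fraction of cell area covered by stained E-selectin grains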;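 as to nuclei count: 100% = median nuclei count of all wells on the same plate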). The following applies: HUVEC TNFalpha-induced E-selectin immunofluorescence imaging, at 2 µM; inhibition: stronger effect = higher value; nuclei count: measured here: cell number, toxicity.
In assay [4] the target is Voltage-gated potassium channel subunit beta-2 (Rattus norvegicus) (UniProt P62483). The assay is described as follows: KvBeta enzyme negative modulators, primary screen, biochemical, NADPH fluorescence (AID 622;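 active = fluorescence slope higher than the sample average by over 3 SD, cut at about -0.22 in these data, passing the limit was not always enough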;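 also: slope of raw intensity against log time taken from 70 to 1610 s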). Conditions: recombinant KvBeta, 4-cyanobenzaldehyde reduction, at 10 µM, stronger effect = higher value.
Voltage-gated potassium channel subunit beta-2 (Rattus norvegicus), sequence (P62483 whole entry, looked up): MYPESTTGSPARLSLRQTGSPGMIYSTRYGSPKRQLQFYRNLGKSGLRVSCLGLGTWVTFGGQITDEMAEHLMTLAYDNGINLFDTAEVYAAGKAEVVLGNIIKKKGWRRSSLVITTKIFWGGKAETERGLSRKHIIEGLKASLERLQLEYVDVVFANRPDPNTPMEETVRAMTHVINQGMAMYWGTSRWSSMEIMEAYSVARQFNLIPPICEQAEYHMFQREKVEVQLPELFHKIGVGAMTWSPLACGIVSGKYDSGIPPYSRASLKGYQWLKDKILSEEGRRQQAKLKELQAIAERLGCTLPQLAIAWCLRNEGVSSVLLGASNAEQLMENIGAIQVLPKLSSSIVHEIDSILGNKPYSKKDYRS
Assay [5] has the same target. The assay is described as follows: KvBeta positive modulators, primary screen, biochemical, NADPH fluorescence (AID 623).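 Also: fluorescence intensity change per second fitted from 20 to 320 s.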 The following applies: Recombinant KvBeta, NADPH fluorescence decrease slope, 10 min; at 10 µM; stronger effect = lower value.
The target of assay [6] is Alpha-2C adrenergic receptor (Homo sapiens) (UniProt P18825). The assay is described as follows: modulators of alpha2C/GIRK thallium flux, primary screen, cell-based, HEK293 alpha2C/GIRK1/2 (AID 624;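 active = fluorescence slope after compound addition differing from the mean of all screened samples at 99.7% confidence, in either direction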;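 also: slope of fluorescence ratio to pre-addition baseline per second over 15 to 24 s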). Conditions: thallium flux BTC fluorescence, at 10 µM, actives lie on both sides.
Alpha-2C adrenergic receptor (Homo sapiens), sequence (P18825 whole entry, looked up): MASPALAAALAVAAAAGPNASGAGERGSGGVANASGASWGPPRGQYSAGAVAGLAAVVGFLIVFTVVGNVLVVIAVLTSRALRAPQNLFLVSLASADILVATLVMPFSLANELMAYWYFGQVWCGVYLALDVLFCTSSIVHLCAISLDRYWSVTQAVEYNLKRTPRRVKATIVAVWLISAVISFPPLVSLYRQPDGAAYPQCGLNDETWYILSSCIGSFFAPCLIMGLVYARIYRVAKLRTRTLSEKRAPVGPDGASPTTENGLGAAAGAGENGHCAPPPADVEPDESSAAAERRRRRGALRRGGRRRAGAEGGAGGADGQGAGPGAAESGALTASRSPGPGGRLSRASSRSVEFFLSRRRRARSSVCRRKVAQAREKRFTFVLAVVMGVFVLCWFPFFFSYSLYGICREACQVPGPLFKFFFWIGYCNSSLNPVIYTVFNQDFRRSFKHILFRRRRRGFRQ
Assay [7] can be described thus: inhibitors of Sendai virus-induced IRF3 signaling, primary screen, TLR/RLR signaling modifier project, cell-based, Sendai virus stimulus, luciferase, 10K MLSCN set (AID 602276;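 active = inhibition at or above 50% at 10 µM; inactive = inhibition below 50%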;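 also: firefly luciferase from ISG56 promoter only with Renilla not read in this screen; 0% = Sendai virus plus DMSO and 100% = medium plus DMSO without virus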). Conditions: HEK293 RL24 IRF3 luciferase reporter, at 10 µM, stronger effect = higher value.
Assay [8] can be described thus: inhibitors of poly I:C-induced TLR3 signaling, primary screen, cell-based, poly I:C stimulus, luciferase, 10K MLSCN set (AID 602277;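 active = inhibition of the reporter signal at or above 50%; inactive = inhibition below 50%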). Conditions: HEK293-TLR3 RL24 IRF3 luciferase reporter, at 10 µM, stronger effect = higher value.

On to `O=c1[nH]c2ccc(Br)cc2c(-c2ccccc2)c1N1CCOCC1`, for which, in assay [1], the cell count is 728. Besides, the inhibition in assay [1] is -8% (inactive); in assay [3], -12% (inactive); in assay [7], -7.49% (inactive); in assay [8], -16.4% (inactive). Besides, in assay [2], the inhibition of aggregation was -1.1% (inactive). Moreover, the nuclei count in assay [2] was determined as 88.6%; in assay [3], 119%. The fluorescence slope in assay [4] is -0.396 (inactive). Moreover, in assay [5], the NADPH fluorescence slope is 2.9e-05 (inactive). The slope in assay [6] is 0.00458 (inactive).
Turning to `CC1CN(Cc2nc3c(c(=O)[nH]c(=O)n3C)n2CC(N)=O)CC(C)O1` (centres undefined), the cell count in assay [1] came to 780. The inhibition in assay [1] is -7.4% (inactive); in assay [3], -33% (inactive); in assay [7], 12.8% (inactive); in assay [8], 20.4% (inactive). Besides, in assay [2], the inhibition of aggregation was -1.9% (inactive). Also, the nuclei count came out at 112% in assay [2] and 111% in assay [3]. In addition, in assay [4], the fluorescence slope was -0.567 (inactive). Also, in assay [5], the NADPH fluorescence slope was -3.9e-05 (inactive). The slope in assay [6] is 0.00597 (inactive).
Consider `CCOc1cc(/C=N/n2cnnc2)cc(Br)c1O`, for which the cell count in assay [1] was 819. The inhibition in assay [1] was 4.2% (inactive); in assay [3] it was -30.9% (inactive); in assay [7], 13.1% (inactive); in assay [8], 7.19% (inactive). Further, the inhibition of aggregation in assay [2] was -15.3% (inactive). The nuclei count in assay [2] came to 100%; in assay [3], 124%. In assay [4], the fluorescence slope is -0.381 (inactive). Also, in assay [5], the NADPH fluorescence slope is -4.4e-06 (inactive). Also, in assay [6], the slope is 0.00481 (inactive).
As to `CCOc1ccc(C(C)=O)cc1COc1ccc(-n2cnnn2)cc1`, in assay [1], the cell count is 407. The inhibition is -8.7% (inactive) in assay [1], 25.1% (inactive) in assay [3], 1.13% (inactive) in assay [7] and -2.41% (inactive) in assay [8]. In addition, the inhibition of aggregation in assay [2] is 18.3% (inactive). The figures for the nuclei count in assay [2] and in assay [3] were 80.8% and 132%, respectively. Moreover, in assay [4], the fluorescence slope was -0.617 (inactive). Also, the NADPH fluorescence slope in assay [5] was -6.6e-05 (inactive). Besides, the slope in assay [6] is 0.00398 (inactive).
Regarding `O=C(CSc1ncc(-c2ccc(F)cc2)[nH]1)N1CCCCC1`, the cell count in assay [1] came to 425. Moreover, the inhibition in assay [1] was 0% (inactive); in assay [3], -25.6% (inactive); in assay [7], -13% (inactive); in assay [8], -71.4% (inactive). For the same compound, the inhibition of aggregation in assay [2] was -11% (inactive). Besides, the results for the nuclei count in assay [2] and in assay [3] were 78.3% and 106%, respectively. For the same compound, in assay [4], the fluorescence slope is -0.331 (inactive). Moreover, the NADPH fluorescence slope in assay [5] was -5.1e-05 (inactive). Further, the slope in assay [6] is 0.00631 (inactive).
Turning to `COc1ccc(N(CC(=O)Nc2ccc3c(c2)OCO3)S(=O)(=O)c2c(C)nn(C)c2C)cc1`, the cell count in assay [1] worked out at 538. Further, the inhibition was 11.9% (inactive) in assay [1], -46% (inactive) in assay [3], 10.2% (inactive) in assay [7] and 17.3% (inactive) in assay [8]. Also, in assay [2], the inhibition of aggregation was 17.9% (inactive). The nuclei count in assay [2] was 51%; in assay [3] it was 105%. Besides, the fluorescence slope in assay [4] was -0.57 (inactive). For the same compound, the NADPH fluorescence slope in assay [5] is -4.5e-06 (inactive). Besides, the slope in assay [6] was 0.00577 (inactive).
Regarding `CN(C)CCCN1C(=O)c2oc3ccccc3c(=O)c2C1c1cccs1` (centres undefined), the cell count in assay [1] was 665. For the same compound, the inhibition in assay [1] is -1.2% (inactive); in assay [3] it was -25.6% (inactive); in assay [7] it was 7.52% (inactive); in assay [8] it was 8.07% (inactive). In addition, in assay [2], the inhibition of aggregation is -8.2% (inactive). The nuclei count in assay [2] was 107%; in assay [3] it was 132%. Further, the fluorescence slope in assay [4] was -0.443 (inactive). For the same compound, the NADPH fluorescence slope in assay [5] was 4e-06 (inactive). In assay [6], the slope is 0.00339 (inactive).
Turning to `COc1ccc(N2CCN(C(=O)COc3ccc4ccccc4c3)CC2)cc1`, in assay [1], the cell count is 737. Moreover, the inhibition in assay [1] is 7.3% (inactive); in assay [3] it was -29.6% (inactive); in assay [7] it was 4.32% (inactive); in assay [8], 10.9% (inactive). Besides, in assay [2], the inhibition of aggregation was 7.5% (inactive). Moreover, the nuclei count in assay [2] came out at 93.8%; in assay [3], 111%. Besides, the fluorescence slope in assay [4] is -0.468 (inactive). Also, the NADPH fluorescence slope in assay [5] is -5.8e-05 (inactive). For the same compound, in assay [6], the slope was 0.00617 (inactive).
As to `CCOC(=O)N1CCC(Nc2ncnc3c2cnn3-c2ccc(C)cc2C)CC1`, the cell count in assay [1] came to 684. Further, the inhibition in assay [1] was -0.8% (inactive); in assay [3] it was -36.3% (inactive); in assay [7], 3.02% (inactive); in assay [8] it was -54.1% (inactive). Further, the inhibition of aggregation in assay [2] was 6.9% (inactive). In addition, the nuclei count in assay [2] is 92.6%; in assay [3], 124%. Also, the fluorescence slope in assay [4] is -0.529 (inactive). Besides, the NADPH fluorescence slope in assay [5] was -4.5e-05 (inactive). The slope in assay [6] is 0.00533 (inactive).
Consider `CC(C)CCNC(=O)C(C)N(Cc1ccc(F)cc1)C(=O)c1ccc(CN2CCCCC2)o1` (centres undefined), for which the cell count in assay [1] came to 327. For the same compound, the inhibition was -11.2% (inactive) in assay [1], 2.1% (inactive) in assay [3], 7.35% (inactive) in assay [7] and 14% (inactive) in assay [8]. In addition, in assay [2], the inhibition of aggregation is 28.1% (active). Besides, the nuclei count in assay [2] turned out to be 75.3%; in assay [3], 106%. Also, the fluorescence slope in assay [4] was -0.284 (inactive). In assay [5], the NADPH fluorescence slope is -6e-05 (inactive). Further, the slope in assay [6] was 0.00436 (inactive).
Turning to `O=C(O)CCCC(=O)Nc1nc(-c2ccc(F)cc2)cs1`, the cell count in assay [1] is 392. For the same compound, the inhibition was -1.3% (inactive) in assay [1], -90.5% (inactive) in assay [3], 6.78% (inactive) in assay [7] and 14.9% (inactive) in assay [8]. Besides, the inhibition of aggregation in assay [2] was -6.1% (inactive). Besides, the results for the nuclei count in assay [2] and in assay [3] were 94.3% and 141%, respectively. Moreover, in assay [4], the fluorescence slope is -0.327 (inactive). The NADPH fluorescence slope in assay [5] is -1.1e-05 (inactive). Besides, the slope in assay [6] is 0.00291 (inactive).
In the case of `CCOc1ccc(S(=O)(=O)N2CCN(C(=O)c3cccn3C)CC2)cc1`, the cell count in assay [1] was found to be 431. The inhibition in assay [1] is 2% (inactive); in assay [3] it was -88.3% (inactive); in assay [7], 13.9% (inactive); in assay [8] it was 19.3% (inactive). The inhibition of aggregation in assay [2] was -7.2% (inactive). Besides, the nuclei count is 95.6% in assay [2] and 105% in assay [3]. Besides, the fluorescence slope in assay [4] is -0.502 (inactive). For the same compound, the NADPH fluorescence slope in assay [5] is -9e-06 (inactive). Moreover, the slope in assay [6] was 0.00499 (inactive).
`CCOC(=O)C1CCCN(CC(=O)NC2CC2)C1` (centres undefined): the cell count in assay [1] came out at 446. The inhibition is 1.1% (inactive) in assay [1], -23.9% (inactive) in assay [3], 13.3% (inactive) in assay [7] and 15.3% (inactive) in assay [8]. Further, the inhibition of aggregation in assay [2] is -11.4% (inactive). Moreover, the nuclei count is 98.9% in assay [2] and 101% in assay [3]. Also, the fluorescence slope in assay [4] is -0.318 (inactive). The NADPH fluorescence slope in assay [5] was -7.1e-05 (inactive). For the same compound, the slope in assay [6] was 0.00531 (inactive).
Regarding `CCOc1ccc(-c2nc(C#N)c(N3CCN(C)CC3)o2)cc1`, in assay [1], the cell count is 447. The inhibition is 7.9% (inactive) in assay [1], -123% (inactive) in assay [3], 10.5% (inactive) in assay [7] and 11% (inactive) in assay [8]. Further, the inhibition of aggregation in assay [2] is -9.4% (inactive). Further, the nuclei count amounted to 102% in assay [2] and 127% in assay [3]. Further, the fluorescence slope in assay [4] is -0.415 (inactive). In assay [5], the NADPH fluorescence slope was -1.8e-05 (inactive). The slope in assay [6] was 0.00522 (inactive).

These data come from PubChem BioAssay.
